According to ChEMBL document CHEMBL4513141, “CO-ADD screening of NIH (USA) - Clinical Collection” (2021):
Potency and affinity values are given separately.

Test system: Cryptococcus neoformans
Settings: Concentration 20 uM; ASSAY_TEST Inhibition of Fungal Growth; detection method Resazurin; Absorption (OD600-OD570); plate type 384well; NBS; CORNING #3640

Row | SMILES | Inhibition [%]
1 | CCc1nn(CCCN2CCN(c3cccc(Cl)c3)CC2)c(=O)n1CCOc1ccccc1.Cl [NEFAZODONE HYDROCHLORIDE] | -2.69
2 | O=C1C(CC[S+]([O-])c2ccccc2)C(=O)N(c2ccccc2)N1c1ccccc1 (configuration not stated) [SULFINPYRAZONE] | -8.91
3 | CC(C)(C)NC[C@H](O)COc1nsnc1N1CCOCC1.O=C(O)/C=C\C(=O)O [TIMOLOL MALEATE] | -3.81
4 | CC(C)NCC(O)c1ccc(NS(C)(=O)=O)cc1.Cl (configuration not stated) [SOTALOL HYDROCHLORIDE] | 3.23
5 | CCOC(=O)C1=C(C)NC(C)=C(C(=O)OC)C1c1cccc(Cl)c1Cl (configuration not stated) [FELODIPINE] | -9.45
6 | CC(C)c1ccc2c(c1)c(SC(C)(C)C)c(CC(C)(C)C(=O)O)n2Cc1ccc(Cl)cc1 | -9.17
7 | COc1ccc(C(=O)NCc2ccc(OCCN(C)C)cc2)cc1OC.Cl | -2.57
8 | CC(=O)/N=c1/sc(S(N)(=O)=O)nn1C [METHAZOLAMIDE] | -3.07
9 | N[C@@H](Cc1cc(I)c(Oc2cc(I)c(O)c(I)c2)c(I)c1)C(=O)O [LEVOTHYROXINE] | -5.43
10 | CCN1CCC[C@H]1CNC(=O)c1c(O)c(Cl)cc(Cl)c1OC [RACLOPRIDE] | 1.03
11 | Cc1cccc(CN2CCN(C(c3ccccc3)c3ccc(Cl)cc3)CC2)c1.Cl.Cl (configuration not stated) | -13
12 | Nc1nnc(-c2cccc(Cl)c2Cl)c(N)n1 [LAMOTRIGINE] | -2.92
13 | Clc1ccc2c(c1)C(N1CCNCC1)=Nc1ccccc1O2 [AMOXAPINE] | -1.42
14 | CC(C)[C@H](N)C(=O)OCCOCn1cnc2c(=O)nc(N)[nH]c21.Cl [VALACYCLOVIR HYDROCHLORIDE] | -5.07
15 | COc1ccc([C@@H]2Sc3ccccc3N(CCN(C)C)C(=O)[C@@H]2OC(C)=O)cc1.Cl [DILTIAZEM HYDROCHLORIDE] | 1.8
16 | Cl.c1ccc(CC2=NCCN2)cc1 [TOLAZOLINE HYDROCHLORIDE] | -1.43

Row | SMILES | Inhibition [%]
17 | Cc1cnc(NC(=O)C2=C(O)c3ccccc3S(=O)(=O)N2C)s1 [MELOXICAM] | -3.68
18 | CN1CCN(CCCN2c3ccccc3Sc3ccc(C(F)(F)F)cc32)CC1.Cl.Cl [TRIFLUOPERAZINE HYDROCHLORIDE] | -7.04
19 | CC(C)[N+]1(C)C2CCC1CC(OC(=O)C(CO)c1ccccc1)C2.[Br-] (configuration not stated) | -6.11
20 | CCC[C@@H]1C[C@@H](C(=O)N[C@@H]([C@H]2O[C@H](SC)[C@H](O)[C@@H](O)[C@H]2O)[C@@H](C)O)N(C)C1.Cl.O [LINCOMYCIN HYDROCHLORIDE] | -3.42
21 | CC(C)c1ccc2oc3nc(N)c(C(=O)O)cc3c(=O)c2c1 [AMLEXANOX] | -1.01
22 | COc1cc(C(=O)NS(=O)(=O)c2ccccc2C)ccc1Cc1cn(C)c2ccc(NC(=O)OC3CCCC3)cc12 [ZAFIRLUKAST] | 1.96
23 | CCN(CC)C(=O)[C@]1(c2ccccc2)C[C@@H]1CN.Cl [1R,2S-MILNACIPRAN HYDROCHLORIDE] | -10.1
24 | CCN(CC)CC1CCCCN1CC(=O)N1c2ccccc2C(=O)Nc2cccnc21 (configuration not stated) [OTENZEPAD] | 3.45
25 | CNCC(O)c1ccc(O)c(O)c1 (configuration not stated) [RACEPINEPHRINE] | -0.68
26 | Cl.NC1CCN(c2cccc(Cl)n2)CC1 | 0.18
27 | CCOC(=O)OC(C)OC1=C(C(=O)Nc2ccccn2)N(C)S(=O)(=O)c2ccccc21 (configuration not stated) [AMPIROXICAM] | -3.23
28 | C#C[C@]1(O)CC[C@H]2[C@@H]3CCC4=CC(=O)CC[C@@H]4[C@H]3CC[C@@]21CC [LEVONORGESTREL] | 2.67
29 | C/C=C1/[C@H]2C=C(C)C[C@]1(N)c1ccc(O)nc1C2 | -7.02
30 | C#C[C@]1(O)CC[C@H]2[C@@H]3CCC4=Cc5oncc5C[C@]4(C)[C@H]3CC[C@@]21C [DANAZOL] | 0.96
31 | C=C1/C(=C\C=C2/CCC[C@]3(C)[C@@H]([C@H](C)/C=C/[C@@H](O)C4CC4)CC[C@@H]23)C[C@@H](O)C[C@@H]1O [CALCIPOTRIENE] | 0.21
32 | CCC(=C(c1ccccc1)c1ccc(OCCN(C)C)cc1)c1ccccc1 | 1.89
